For some of these results: Entries with a potency or affinity are not part of this list.

The results in this text go back to ChEMBL document CHEMBL3988442, “University of Dundee, Small-Polar-MMV Screening Library” (2021).

Common to all, as to set-up: scale not given: direction of the effect not stated beside the values
Assay [1] concerns the target Protein translocase subunit SecA (Escherichia coli (strain K12)) (UniProt P10408). Nature of the assay: Assay to Identify E. coli SecA ATPase Inhibitors. The assay is classed as functional. As to conditions: 30 µM.
Assay [2] addresses T1, Ubiquitin-activating enzyme e1, putative (Leishmania donovani (strain BPK282A1)) (UniProt E9BSI1).
T1 sequence (whole entry): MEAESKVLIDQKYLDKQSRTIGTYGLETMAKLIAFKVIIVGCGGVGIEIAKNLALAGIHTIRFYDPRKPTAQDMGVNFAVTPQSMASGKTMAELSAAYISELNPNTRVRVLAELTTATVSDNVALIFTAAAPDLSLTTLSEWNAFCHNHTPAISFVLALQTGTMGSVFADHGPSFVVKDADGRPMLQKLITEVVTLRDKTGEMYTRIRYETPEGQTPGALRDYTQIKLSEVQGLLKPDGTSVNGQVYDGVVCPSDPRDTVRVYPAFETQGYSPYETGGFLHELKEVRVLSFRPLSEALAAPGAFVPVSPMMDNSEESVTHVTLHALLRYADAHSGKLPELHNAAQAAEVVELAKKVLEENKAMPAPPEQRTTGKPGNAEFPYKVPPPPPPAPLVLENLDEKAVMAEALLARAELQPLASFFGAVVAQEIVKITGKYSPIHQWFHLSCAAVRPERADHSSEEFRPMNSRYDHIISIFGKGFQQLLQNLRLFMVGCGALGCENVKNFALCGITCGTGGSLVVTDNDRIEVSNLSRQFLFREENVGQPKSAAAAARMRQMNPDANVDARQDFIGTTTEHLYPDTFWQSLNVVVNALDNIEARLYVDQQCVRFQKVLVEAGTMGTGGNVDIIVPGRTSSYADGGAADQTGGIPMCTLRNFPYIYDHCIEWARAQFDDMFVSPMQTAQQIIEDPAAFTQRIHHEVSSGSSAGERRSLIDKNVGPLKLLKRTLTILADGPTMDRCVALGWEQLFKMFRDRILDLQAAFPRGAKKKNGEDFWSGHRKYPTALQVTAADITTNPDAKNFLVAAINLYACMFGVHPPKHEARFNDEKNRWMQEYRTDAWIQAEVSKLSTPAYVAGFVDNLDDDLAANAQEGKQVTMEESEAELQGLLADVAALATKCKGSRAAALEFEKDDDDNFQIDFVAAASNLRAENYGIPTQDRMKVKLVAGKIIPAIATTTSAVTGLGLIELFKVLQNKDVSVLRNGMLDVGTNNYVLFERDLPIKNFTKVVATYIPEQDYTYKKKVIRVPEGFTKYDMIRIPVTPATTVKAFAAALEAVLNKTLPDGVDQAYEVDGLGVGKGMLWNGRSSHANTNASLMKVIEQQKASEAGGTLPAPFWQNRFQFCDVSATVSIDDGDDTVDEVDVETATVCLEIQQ
Nature of the assay: Leishmania donovani Ubiquitin Activating Enzyme (LdE1). The format is functional. To be noted: 30 µM.

Assay [3] has as its target AMP-activated protein kinase, AMPK (Homo sapiens) (UniProt P54646+O43741+P54619+Q9UGJ0+Q9Y478+Q13131+Q9UGI9). The assay can be described thus: AMP-dependent Kinase enzyme assay. An in vitro enzyme assay that detects ADP turnover that is directly proportional to AMPK activity. This uses naive AMPK that is activated during the assay with MK-8722. As to conditions: 30 µM. The format is functional.

Assay [4] concerns the target Sialic acid-binding Ig-like lectin 9 (Homo sapiens) (UniProt Q9Y336). The assay can be described thus: Hs-Siglec9 ALPHAscreen SOP 20170721. As to conditions: 10 µM. (Alpha assays give light when donor and acceptor beads are brought close together.)
Another assay deals with Trypanosoma cruzi. Nature of the assay: Trypanosoma cruzi phosphomannomutase and mannose-1-phosphate guanylyltransferase assay. The format is functional. As to conditions: 10 µM.
The target of assay [5] is T2, Arginase-2, mitochondrial (Homo sapiens) (UniProt P78540).
T2 sequence (whole entry): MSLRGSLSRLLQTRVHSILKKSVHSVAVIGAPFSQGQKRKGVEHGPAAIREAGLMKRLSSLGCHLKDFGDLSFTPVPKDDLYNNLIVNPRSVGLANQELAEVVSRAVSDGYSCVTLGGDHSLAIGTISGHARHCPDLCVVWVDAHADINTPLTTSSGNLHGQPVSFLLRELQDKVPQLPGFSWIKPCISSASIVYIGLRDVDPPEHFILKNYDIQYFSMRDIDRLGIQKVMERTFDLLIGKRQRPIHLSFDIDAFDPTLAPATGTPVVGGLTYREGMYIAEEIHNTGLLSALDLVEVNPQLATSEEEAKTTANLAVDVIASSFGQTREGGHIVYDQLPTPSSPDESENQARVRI
Nature of the assay: in vitro enzyme assay to detect the production of urea directly proportional to the activity of Arginase II. Note: in the data most compounds retested in dose-response had high values. The assay is classed as functional. To be noted: 33.3 µM.

Assay [6] has as its target T3, Proteasome subunit beta (Trypanosoma cruzi) (UniProt O96673).
T3 sequence (whole entry): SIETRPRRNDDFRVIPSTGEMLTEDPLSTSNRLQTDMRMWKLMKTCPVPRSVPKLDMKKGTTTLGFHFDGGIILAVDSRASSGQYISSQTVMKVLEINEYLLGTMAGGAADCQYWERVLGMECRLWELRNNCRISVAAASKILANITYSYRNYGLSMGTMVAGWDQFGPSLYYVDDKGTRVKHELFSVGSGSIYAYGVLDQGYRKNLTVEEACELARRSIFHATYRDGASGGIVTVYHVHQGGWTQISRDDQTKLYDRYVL
Nature of the assay: Trypanosoma cruzi proteasome chymotrypsin-like activity (TcProtChymo) assay. Note: in the data most compounds retested in dose-response had high values. The format is functional. As to conditions: 9.37 µM.

The species named for another assay is Homo sapiens. The assay can be described thus: To identify inhibition of the IFN signalling (Jak-Stat) pathway via expression of an eGFP reporter gene under the control of an IFN-stimulated response element (ISRE) containing MxA promoter. The assay is classed as functional. As to conditions: 30 µM.
Assay [7] deals with T4, Tyrosyl-tRNA synthetase, putative (Trypanosoma cruzi (strain CL Brener)) (UniProt Q4DSP6).
T4 sequence (whole entry): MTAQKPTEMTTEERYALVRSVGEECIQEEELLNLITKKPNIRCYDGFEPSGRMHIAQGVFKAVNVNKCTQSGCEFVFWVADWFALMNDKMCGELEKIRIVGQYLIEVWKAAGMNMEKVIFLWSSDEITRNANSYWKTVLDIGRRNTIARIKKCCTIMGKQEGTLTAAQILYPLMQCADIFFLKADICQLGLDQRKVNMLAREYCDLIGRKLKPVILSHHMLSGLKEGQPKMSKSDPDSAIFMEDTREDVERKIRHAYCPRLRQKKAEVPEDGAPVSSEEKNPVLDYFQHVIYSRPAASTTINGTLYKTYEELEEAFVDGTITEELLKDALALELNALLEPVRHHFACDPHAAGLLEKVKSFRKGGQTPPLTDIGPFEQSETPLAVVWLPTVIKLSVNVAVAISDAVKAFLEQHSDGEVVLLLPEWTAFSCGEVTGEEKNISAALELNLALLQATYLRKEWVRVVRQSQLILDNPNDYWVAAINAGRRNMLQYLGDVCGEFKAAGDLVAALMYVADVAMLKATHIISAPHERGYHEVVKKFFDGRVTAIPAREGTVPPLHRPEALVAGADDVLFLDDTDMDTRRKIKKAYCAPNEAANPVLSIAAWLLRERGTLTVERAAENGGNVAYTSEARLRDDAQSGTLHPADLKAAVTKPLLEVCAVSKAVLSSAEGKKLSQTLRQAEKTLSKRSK
Nature of the assay: Trypanosoma cruzi tyrosyl tRNA synthetase (TcYRS) _High Tyrosine SOP. Note: in the data most compounds retested in dose-response had high values. The assay is classed as functional. As to conditions: 30 µM.

Assay [8] deals with T4, Tyrosyl-tRNA synthetase, putative (Trypanosoma cruzi (strain CL Brener)). The assay can be described thus: Trypanosoma cruzi tyrosyl tRNA synthetase (TcYRS) SOP. To be noted: 30 µM. The format is functional.
Assay [9] concerns the target Chromo domain-containing protein 1 (Saccharomyces cerevisiae (strain ATCC 204508 / S288c) (Baker's yeast)) (UniProt P32657). The assay can be described thus: ScCHD-1 Enzyme Inhibition Assay. Note: in the data most compounds retested in dose-response had high values. The format is functional. To be noted: 30 µM.

Chain of Sialic acid-binding Ig-like lectin 9 (Homo sapiens) (Q9Y336 whole entry): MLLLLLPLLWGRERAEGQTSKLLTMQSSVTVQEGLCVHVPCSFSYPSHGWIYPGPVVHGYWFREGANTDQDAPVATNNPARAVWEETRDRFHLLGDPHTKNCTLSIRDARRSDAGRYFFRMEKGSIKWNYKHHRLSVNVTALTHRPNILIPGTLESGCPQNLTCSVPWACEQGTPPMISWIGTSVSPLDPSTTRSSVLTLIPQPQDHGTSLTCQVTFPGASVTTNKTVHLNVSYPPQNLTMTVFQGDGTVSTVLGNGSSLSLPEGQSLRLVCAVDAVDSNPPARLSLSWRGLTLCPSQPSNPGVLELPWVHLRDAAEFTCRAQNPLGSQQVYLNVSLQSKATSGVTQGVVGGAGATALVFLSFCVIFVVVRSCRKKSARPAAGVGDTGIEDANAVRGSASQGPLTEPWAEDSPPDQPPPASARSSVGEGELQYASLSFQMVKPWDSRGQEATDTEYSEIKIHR
Chain of Protein translocase subunit SecA (Escherichia coli (strain K12)) (P10408 whole entry): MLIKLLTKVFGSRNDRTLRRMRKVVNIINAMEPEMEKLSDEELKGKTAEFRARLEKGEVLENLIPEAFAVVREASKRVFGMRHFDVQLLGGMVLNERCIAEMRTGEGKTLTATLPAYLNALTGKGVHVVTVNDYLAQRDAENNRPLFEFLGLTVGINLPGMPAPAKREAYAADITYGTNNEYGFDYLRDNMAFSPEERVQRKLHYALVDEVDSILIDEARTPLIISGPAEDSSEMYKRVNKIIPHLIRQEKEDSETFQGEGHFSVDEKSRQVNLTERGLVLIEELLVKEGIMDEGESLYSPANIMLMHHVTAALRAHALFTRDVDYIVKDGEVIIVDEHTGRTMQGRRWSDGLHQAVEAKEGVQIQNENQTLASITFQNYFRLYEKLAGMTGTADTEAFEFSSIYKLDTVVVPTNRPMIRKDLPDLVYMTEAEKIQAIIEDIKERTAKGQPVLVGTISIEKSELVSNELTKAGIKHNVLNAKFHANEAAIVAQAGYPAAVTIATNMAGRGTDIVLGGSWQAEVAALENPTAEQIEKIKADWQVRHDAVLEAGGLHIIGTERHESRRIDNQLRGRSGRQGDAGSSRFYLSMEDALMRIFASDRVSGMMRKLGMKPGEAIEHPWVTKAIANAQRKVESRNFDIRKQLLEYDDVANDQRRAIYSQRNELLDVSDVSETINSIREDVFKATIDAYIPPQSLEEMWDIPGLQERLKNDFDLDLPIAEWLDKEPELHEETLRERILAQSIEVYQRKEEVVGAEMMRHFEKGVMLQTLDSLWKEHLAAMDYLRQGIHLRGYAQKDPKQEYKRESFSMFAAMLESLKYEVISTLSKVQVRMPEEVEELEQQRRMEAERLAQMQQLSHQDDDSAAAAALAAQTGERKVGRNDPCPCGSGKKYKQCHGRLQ
Chain of Chromo domain-containing protein 1 (Saccharomyces cerevisiae (strain ATCC 204508 / S288c) (Baker's yeast)) (P32657 whole entry, the tested form may be a part): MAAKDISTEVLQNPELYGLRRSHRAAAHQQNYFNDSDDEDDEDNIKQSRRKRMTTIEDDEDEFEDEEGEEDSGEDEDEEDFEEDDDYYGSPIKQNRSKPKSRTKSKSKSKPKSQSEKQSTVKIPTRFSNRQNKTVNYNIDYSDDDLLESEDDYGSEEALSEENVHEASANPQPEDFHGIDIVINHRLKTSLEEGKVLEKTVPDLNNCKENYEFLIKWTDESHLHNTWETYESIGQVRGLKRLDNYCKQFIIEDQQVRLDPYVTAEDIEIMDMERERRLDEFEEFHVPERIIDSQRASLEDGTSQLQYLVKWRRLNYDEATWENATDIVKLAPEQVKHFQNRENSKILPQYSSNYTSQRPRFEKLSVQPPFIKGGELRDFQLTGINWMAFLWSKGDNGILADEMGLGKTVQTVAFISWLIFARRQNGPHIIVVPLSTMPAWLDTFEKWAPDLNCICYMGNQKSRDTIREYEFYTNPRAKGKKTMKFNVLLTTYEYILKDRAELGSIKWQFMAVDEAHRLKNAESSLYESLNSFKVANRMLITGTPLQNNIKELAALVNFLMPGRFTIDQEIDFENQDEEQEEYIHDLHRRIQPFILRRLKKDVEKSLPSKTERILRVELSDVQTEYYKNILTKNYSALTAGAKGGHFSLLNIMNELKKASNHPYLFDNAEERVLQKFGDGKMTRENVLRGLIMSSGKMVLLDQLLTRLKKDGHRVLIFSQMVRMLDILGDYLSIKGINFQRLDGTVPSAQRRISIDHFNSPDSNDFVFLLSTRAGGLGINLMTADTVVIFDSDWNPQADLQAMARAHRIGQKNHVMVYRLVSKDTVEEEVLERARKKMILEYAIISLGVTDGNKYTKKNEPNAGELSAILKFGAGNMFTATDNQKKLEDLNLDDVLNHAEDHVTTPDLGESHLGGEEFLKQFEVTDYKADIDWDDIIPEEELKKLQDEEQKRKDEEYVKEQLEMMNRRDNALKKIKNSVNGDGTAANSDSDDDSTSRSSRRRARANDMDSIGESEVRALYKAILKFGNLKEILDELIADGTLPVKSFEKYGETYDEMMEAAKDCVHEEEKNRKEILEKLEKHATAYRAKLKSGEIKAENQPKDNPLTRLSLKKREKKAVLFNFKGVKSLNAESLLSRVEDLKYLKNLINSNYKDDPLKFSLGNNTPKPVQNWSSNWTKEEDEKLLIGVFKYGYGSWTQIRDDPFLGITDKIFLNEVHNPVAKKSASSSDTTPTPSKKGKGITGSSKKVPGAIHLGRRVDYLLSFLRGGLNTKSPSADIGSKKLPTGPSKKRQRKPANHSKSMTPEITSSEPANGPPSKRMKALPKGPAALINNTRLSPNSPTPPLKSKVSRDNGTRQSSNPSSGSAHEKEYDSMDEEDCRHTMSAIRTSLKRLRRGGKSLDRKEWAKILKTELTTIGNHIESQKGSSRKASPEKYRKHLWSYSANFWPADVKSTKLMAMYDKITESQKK

`O=C(NCC1OCCc2cn(CC3CC3)nc21)c1ccsc1` (stereo unspecified): the Percent Effect in assay [1] is -5.87%; in [2] it was 18.2%; in assay [3] it was 2.23%; in assay [4], -1.55%; in the assay with Trypanosoma cruzi it was 3.65%; in assay [5] it was 1.94%. For the same molecule, the Percent Effect in [6] was 12.2%; in the assay listed under Homo sapiens, 8.57%; in assay [7], 2.12%; in assay [8], 14.1%; in assay [9], -7.27%.

On to `O=C(NCc1nnc2n1CCCCC2)N1CCc2sccc2C1`, for which the Percent Effect was 0.647% in [1]; 16.5% in assay [2]; -6.61% in assay [3]; 2.88% in assay [4]; 1.95% in the assay on Trypanosoma cruzi; 2.8% in assay [5]. For the same molecule, the Percent Effect was 13% in assay [6]; 16.8% in the assay listed under Homo sapiens; 0% in [7]; 10.1% in assay [8]; -27% in [9].

As to `Cc1cc(-c2nnn(CCC(N)=O)n2)ccc1F`, the Percent Effect was -3.96% in assay [1]; 13.7% in [2]; -6.12% in assay [3]; 8.1% in [4]; 5.75% with Trypanosoma cruzi; -2.79% in [5]. The Percent Effect in assay [6] is 15.3%; in the assay listed under Homo sapiens, 11.3%; in assay [7] it was 8.33%; in assay [8] it was 13.6%; in assay [9], -2.17%.

Turning to `CC(C)n1ccnc1C1CCCN(c2ccccn2)C1` (stereo unspecified), the Percent Effect is -4.71% in assay [1]; 5.33% in assay [2]; -0.644% in [3]; 4% in assay [4]; -2.43% with Trypanosoma cruzi; 0% in [5]. The Percent Effect in assay [6] is 18.7%; in the assay listed under Homo sapiens, 15.1%; in assay [7], 3.83%; in assay [8] it was 11.1%; in assay [9], -7.89%.

Regarding `Cc1cc(OCC(=O)NC(C)c2ccc(N3CCOCC3)cc2)no1` (stereo unspecified), the Percent Effect in [1] is -4.84%; in assay [2] it was 18.2%; in [3], -0.141%; in assay [4], 11.2%; in the assay on Trypanosoma cruzi it was 5.61%; in [5] it was -89.7%. The Percent Effect in [6] is 8.15%; in the assay listed under Homo sapiens, -3.73%; in assay [7], 3.23%; in assay [8], 13.6%; in assay [9], -6.7%.

Regarding `c1coc(CN2Cc3nccn3CC(Cn3cncn3)C2)c1` (stereo unspecified), the Percent Effect was -4.49% in assay [1]; -2.74% in assay [2]; -1.24% in assay [3]; 1.11% in [4]; -2.38% with Trypanosoma cruzi; -4.39% in [5]. The Percent Effect in assay [6] was 6.25%; in the assay filed under Homo sapiens, -3.99%; in assay [7] it was 1.04%; in assay [8] it was 1.24%; in assay [9] it was -1.23%.

As to `CC(C)c1noc(C(C)N2CCN(CCN3CCCC3=O)CC2)n1` (stereo unspecified), the Percent Effect in assay [1] was -5.03%; in assay [2], 5.41%; in [3] it was -10%; in assay [4], 9.09%; in the assay with Trypanosoma cruzi it was -2.17%; in assay [5] it was 1.6%. Also, the Percent Effect in assay [6] is -1.62%; in the assay filed under Homo sapiens, 9.64%; in [7] it was 1.48%; in [8], 1.24%; in [9] it was 0.594%.

In the case of `O=C(NCC1CCN(Cc2ccsc2)CC1)NC1CC1`, the Percent Effect was 1.05% in [1]; 7.79% in assay [2]; 2.27% in assay [3]; -0.902% in assay [4]; -5.62% with Trypanosoma cruzi; 14.8% in [5]. For the same molecule, the Percent Effect in [6] is 17.2%; in the assay filed under Homo sapiens it was 10.3%; in assay [7], 2.12%; in [8], 6.41%; in [9], -5.17%.

For the molecule `Cc1nc(C2CCCN2CCCNS(C)(=O)=O)no1` (stereo unspecified), the Percent Effect in assay [1] was -3.7%; in [2], 15.8%; in [3], -4.74%; in [4], 1.41%; in the assay with Trypanosoma cruzi, 7.14%; in [5], 4.98%. The Percent Effect is 20.4% in [6]; -7.41% in the assay listed under Homo sapiens; 4.41% in assay [7]; 19.5% in [8]; -5.18% in assay [9].

Turning to `CC1CN(C)CCN1C(=O)c1ccn(-c2cccc(Cl)c2)n1` (stereo unspecified), the Percent Effect in assay [1] is -4.4%; in assay [2] it was 5.2%; in assay [3], 3.41%; in [4], 8.46%; in the assay with Trypanosoma cruzi, 3%; in assay [5], -4.98%. Also, the Percent Effect in [6] was -5.91%; in the assay filed under Homo sapiens, -0.574%; in assay [7] it was 2.91%; in assay [8], 9.76%; in [9], -7.43%.

Regarding `Cc1cc(C)c(CNC(=O)N2CCCC2c2ccccc2)c(=O)[nH]1` (stereo unspecified), the Percent Effect was -1.29% in assay [1]; -77.2% in assay [2]; 4.12% in assay [3]; 3.59% in assay [4]; 3.59% in the assay with Trypanosoma cruzi; 3.23% in assay [5]. Further, the Percent Effect in assay [6] is 19.4%; in the assay filed under Homo sapiens, -0.586%; in assay [7], 3.12%; in [8] it was 17.7%; in [9], -23.8%.
